This is part of a sample that, as a whole, favours compounds with a hit. Of some 83,000 tested, about 20% had one in any assay.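 Activity criterion: percent growth below 10, measured after cells in 96-well plates were exposed to a single compound concentration for 48 hours.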 Calls of active or inactive are those of the source.

The test deals with A549/ATCC NSCLC. In words: NCI-60 one-dose screen, 48 h (100 = growth as untreated, 0 = no growth, -100 = all killed). The following applies: 10 µM unless noted.
Consider `COc1cc2ncnc(Nc3ccc(S(=O)(=O)Nc4nccs4)cc3)c2cc1OCCCN1CCOCC1`, for which the growth is 103% (inactive).

On to `Fc1ccc(-c2cnc3nonc3n2)c(F)c1`, for which the growth was 109% (inactive).

Consider `COCc1nc(NS(=O)(=O)c2ccc(N)cc2)nc(C)c1Br`, for which the growth is 94% (inactive).

As to `COc1ncnc2[nH]cc(CN3CCN(c4ccc(F)cc4)CC3)c12`, the growth is 96.5% (inactive).

Regarding `CC(C)N(C(=S)SSC(=S)N(C(C)C)C(C)C)C(C)C`, the growth is 95.9% (inactive).

For the compound `COc1cc2c(=O)n(CCCN(C)C)c3c4cc[nH]c4ncc3c2cc1OC`, the growth was 44.1% (inactive).

With `CCCCCCCCN(CCCCCCCC)C(=O)CCl`, the growth was 114% (inactive).

With `COc1cc(/C=N/NC(=O)Cn2c(-c3ccc(C)o3)nc3ccccc32)ccc1OCc1ccccc1`, the growth is 72.9% (inactive).

For the compound `CCN(CC)c1ccc(/C=N/NC(=O)C[N+](C)(C)C)cc1`, the growth is 100% (inactive).

Turning to `c1cc2c(cc1-c1cnc3nonc3n1)OCO2`, the growth is 97.4% (inactive).

Consider `CC(C)[C@@]12C[C@@H](OC(=O)C3CO3)[C@@](C)(O1)[C@@H]1CC[C@@H](C)[C@H]1[C@@H]2OC(=O)/C=C/c1ccccc1` (stereo partly drawn), for which the growth is 75.7% (inactive).

Regarding `ClC1(Cl)C2CCCCCCC21` (stereo not drawn), the growth is 98.2% (inactive).

Regarding `CCCCOc1nc2ccccc2cc1/C=C/c1cc(/C=C/c2cc3ccccc3nc2OCCCC)n(-c2ccccc2)n1`, the growth is 102% (inactive).

Take `S=C(S)Oc1cccc2cccnc12`: the growth is 98.5% (inactive).

`Cc1cc(-c2ccc(N=Nc3c(S(=O)(=O)O)cc4cc(S(=O)(=O)O)cc(O)c4c3O)c(C)c2)ccc1N=Nc1c(S(=O)(=O)O)cc2cc(S(=O)(=O)O)cc(O)c2c1O`: the growth was 101% (inactive).

As to `O=C(NCCN1CCCCC1)n1cc(-c2ccncc2)c(-c2ccc(Cl)c(O)c2)n1`, the growth is 98.4% (inactive).

For the compound `N/C(=N\OC(=O)c1ccccc1)C(Cc1ccccc1)C(=O)NOC(=O)c1ccccc1` (stereo not drawn), the growth was -60.3% (active).

`Nc1ncnc2c1N=C(c1ccc3c(c1)OCO3)CC(c1ccc(Cl)cc1)N2` (stereo not drawn): the growth is 79.6% (inactive).

Consider `COc1ccc(C(=O)OC2C(OC3C(O)COC(O[C@H]4C[C@H]5[C@@H]6CC=C7C[C@@H](O)CC[C@]7(C)[C@H]6CC[C@]5(C)[C@H]4[C@H](C)C(=O)CCC(C)C)C3OC(C)=O)OCC(O)C2O)cc1` (stereo partly drawn), for which the growth was -14.3% (active).

As to `O=C(Nc1ccncc1)C(=O)c1cn(S(=O)(=O)c2cccc(Cl)c2F)c2ccccc12`, the growth is 82.8% (inactive).

With `OC(CCCCCCCCC(O)CN1CCc2ccccc2C1)CN1CCc2ccccc2C1` (stereo not drawn), the growth is 101% (inactive).

As for `CCCNCCC(C)=O`, the growth is 95.6% (inactive).

Take `CC1OC(n2c3ccccc3c3c4c(c5c6ccccc6[nH]c5c32)C(=O)N(CCN2CCOCC2)C4=O)CC(O)C1O` (stereo not drawn): the growth was 12.2% (inactive).

With `COc1ccc(-c2nc(SCCC(C)C)nc(Nc3ccc(C(=O)O)cc3)c2C#N)cc1`, the growth is 67.2% (inactive).

With `CCOC(=O)C1C(=O)C=C(c2cc(OC)c(OC)c(OC)c2)CC1c1sc(N(C)Cc2ccccc2)nc1Cl` (stereo not drawn), the growth was 71.6% (inactive).

Consider `C#Cc1cccc(Nc2nc3cc([N+](=O)[O-])ccc3nc2Nc2ccc(O)cc2)c1`, for which the growth is 11.3% (inactive).

As for `O=C(Nc1cccc(-n2ccc3c(NC(=O)c4ccccc4)nccc32)c1)c1ccc(N2CCOCC2)c(C(F)(F)F)c1`, the growth was 8.39% (active).

Regarding `Cc1ccc(NC(=O)c2sc3nc4c(cc3c2N)C(=O)CCC4)cc1Cl`, the growth was 101% (inactive).

With `COc1ccc(-c2cc(C(=O)Nc3ccc(C)cc3)nc3[nH]c(=O)sc23)cc1`, the growth is 50.6% (inactive).

In the case of `COc1cc(/C=C/c2cc(/C=C/c3ccc(O)c(OC)c3)n(C(=O)Nc3ccc(F)c(Cl)c3)n2)ccc1O`, the growth was 5.9% (active).

For `COc1cc2c(c(OC)c1O)C(=O)C(OC)C(c1ccc(O)c(O)c1)O2` (stereo not drawn), the growth was 17.7% (inactive).

As for `CCOC(OCC)c1cnc2nc(NC(C)=O)[nH]c(=O)c2n1`, the growth is 99.7% (inactive).

`S=C(Cc1ccccc1)N1CCN(c2ccccc2Cl)CC1`: the growth is 95.1% (inactive).

Consider `CCCCOc1nc2ccc(C)cc2cc1/C=C/C(=O)/C=C(O)/C=C/c1cc2cc(C)ccc2nc1OCCCC`, for which the growth was 91.7% (inactive).

As for `COc1ccccc1CNCCCN1C(=O)c2ccc3c4c(ccc(c24)C1=O)C(=O)N(CCCCNCCCN)C3=O`, the growth was 33% (inactive).

`OC(COCc1ccccc1)COCc1ccccc1`: the growth is 99.9% (inactive).

As for `CC(C)CC1NC(=O)C(CC(C)C)N(CO)C1=O` (stereo not drawn), the growth was 102% (inactive).

As to `OCCN(CCO)c1ccc2ccccc2c1`, the growth is 97.7% (inactive).

The values are drawn from PubChem BioAssay (NCI).
